Assay outcomes deposited in PubChem by National Center for Advancing Translational Sciences (NCATS).
This is a sample that favours compounds with a hit; in the whole collection about 7.8% have one here.
Tau filament bind: tau filament binding. Potency, µM (doses to about 57.1 µM), for inactives: at the highest dose activity change, negative = inhibition. P10636. 2% of 71,000 active. recombinant tau filaments, thioflavin S fluorescence, 15 h; filaments grown with octadecylsulfate alongside compound;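 also: % is scaled to controls: 0 for no effect and ±100 for the full control effect; actives lower thioflavin S fluorescence by blocking filaments or displacing dye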
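Thioflavine S fluorescence (ex 450, em 510 nm) reports filaments formed from 1 uM human tau plus 30 uM ODS over 15 h at 37 C (10 mM HEPES pH 7.4, 100 mM NaCl, 5 mM DTT); compounds displacing dye or blocking filaments lower signal.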
HEK293 cAMP ctrl: parental HEK293 cAMP activation (counter-screen); 2.5% of 73,000 active; parental HEK293 CNG cAMP sensor, membrane potential fluorescence; Potency, µM (series often up to 57.1 µM), for inactives: at the top dose activation, usual class: activators; also: % of control where 0% means no effect; nearly all actives have a fitted effect of over 55% in size
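Counterscreen for endogenous-receptor signalling: CNG-channel HEK 293 cells report cAMP rise by membrane depolarization. After 60 min dye equilibration with 100 uM RO 20-1724, compounds incubated 30 min before bottom-read fluorescence at 590 nm.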
PK Bst: modulators of Bacillus stearothermophilus pyruvate kinase. purified pyruvate kinase, luminescence ATP production; ribose 5-phosphate activator present at AC10. Potency, µM. 1.2% of 51,000 active. AID 361; in the data active = potency below about 11 µM; inconclusive = mostly about 12 µM to 25 µM;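 the screen sought inhibitors and activators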;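 also: scaled between full activation by ribose 5 phosphate and full inhibition by luteolin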
TSHR agonist: activates the human thyroid stimulating hormone receptor; P16473; HEK293-CNG-TSHR cells (CNG channel as cAMP sensor), membrane potential dye, cAMP; Potency, µM (series often up to 57.1 µM), for inactives: top-dose activation, usual class: activators; 0.48% of 73,000 active; active = well fitted activation curve with a large enough effect in the main read-out, with a control signal flat, not every such curve was filed as active; inconclusive = small, poorly fitted or top-dose-only effect, or a change in a side signal; inactive = no such curve, though single readings can be large or run the other way; % of control where 0% means no effect;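 also: the control signal comes from parental cells without the receptor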
Target sequence (P16473 whole entry, looked up): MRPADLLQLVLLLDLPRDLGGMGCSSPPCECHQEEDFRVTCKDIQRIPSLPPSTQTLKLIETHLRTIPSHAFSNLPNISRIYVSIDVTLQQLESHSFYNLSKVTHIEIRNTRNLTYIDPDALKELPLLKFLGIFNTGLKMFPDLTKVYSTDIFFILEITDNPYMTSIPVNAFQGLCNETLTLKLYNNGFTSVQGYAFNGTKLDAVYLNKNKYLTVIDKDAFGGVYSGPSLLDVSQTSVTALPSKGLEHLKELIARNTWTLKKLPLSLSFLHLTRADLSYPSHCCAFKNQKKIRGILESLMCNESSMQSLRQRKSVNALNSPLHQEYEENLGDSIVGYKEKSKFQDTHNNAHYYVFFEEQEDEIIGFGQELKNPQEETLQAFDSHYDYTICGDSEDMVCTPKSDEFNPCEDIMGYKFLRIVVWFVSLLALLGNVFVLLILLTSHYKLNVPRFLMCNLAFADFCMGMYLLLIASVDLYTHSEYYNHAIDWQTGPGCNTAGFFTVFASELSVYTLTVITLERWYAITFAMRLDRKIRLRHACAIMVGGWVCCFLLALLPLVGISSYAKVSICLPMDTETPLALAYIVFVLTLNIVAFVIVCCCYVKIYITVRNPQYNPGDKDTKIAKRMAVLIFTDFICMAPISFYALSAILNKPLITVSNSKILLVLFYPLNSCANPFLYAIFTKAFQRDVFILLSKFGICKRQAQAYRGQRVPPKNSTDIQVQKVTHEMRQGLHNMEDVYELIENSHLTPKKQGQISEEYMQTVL
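cAMP rise detected as CNG-channel membrane depolarization by fluorescent dye (emission 590 nm), 30 min after compound, following 60 min dye loading containing 100 uM RO 20-1724 at room temperature. Cells: TSHR/CNG HEK 293, with parental CNG HEK 293 as control.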
15-hLO inh: 15-hLO (ALOX15) enzyme inhibition; P16050; 1.4% of 74,000 active; purified 15hLO-1, xylenol orange hydroperoxide absorbance; Potency, µM (doses to about 57.1 µM), for the others: top-dose activity change, negative = inhibition, usual class: inhibitors; also: % is scaled to controls: 0 for no effect and ±100 for the full control effect; nearly all actives have a fitted effect of over 55% in size
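Inhibition is scored from a chromogenic endpoint. After 15 min enzyme-compound contact, arachidonic acid (50 uM final) reacts 6 min with 40 nM 15hLO-1 at room temperature, then Fe-XO reagent is added for 30 min and absorbance ratio recorded.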
FLuc inh: blocks Photinus pyralis firefly luciferase activity; purified firefly luciferase, luminescence, 8 min; Potency, µM (highest dose often 57.1 µM), for the others: top-dose activity change, negative = inhibition, hits mostly inhibitors; 2.2% of 72,000 active; also: % is scaled to controls: 0 for no effect and ±100 for the full control effect; nearly all actives have a fitted effect of over 40% in size
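Substrate buffer containing 10 uM ATP (pH 7.2 imidazole, Mg2+, KCl, detergent, BSA) is dispensed, compound pinned in, then luciferase/luciferin detector mix added. After 8 min at ambient temperature, light output is measured.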
Numbers without * were called inactive; i = inactive; u = inconclusive; x = not tested or not shown; [ ] = dose if it differs, or a comment. Unless noted, calls follow the shape of the dose curve; as a rule, active = well fitted curve in the direction sought with a large enough effect; inconclusive = small, poorly fitted or top-dose-only effect, or another doubt; inactive = no such curve, though single readings can be large; an effect the other way counts as inactive or inconclusive. Potency is read from the fitted curve at half-maximal effect.

SMILES | Tau filament bind | HEK293 cAMP ctrl | PK Bst | TSHR agonist | 15-hLO inh | FLuc inh
O=C(Nc1nccs1)c1c(O)c2cccc3c2n(c1=O)CCC3 | 12.5% | 1.26µM* | >57 | u | -2.2% | 5.3%
CCN(CC)CCOC(=O)C1(c2ccccc2)CCOCC1 | -8.7% | 7.3% | >57 | 5.7% | 7.5% | 1.5%
Cc1cc2nc(-c3ccc(SCC(=O)N4CCN(C(=O)c5ccco5)CC4)nc3)[nH]c2cc1C | 19.7% | 10.0% | 0.79* | 1.8% | -10.4% | 0.631µM*
COCCOC(=O)c1c(C)oc2ccc(OCc3cc(C(=O)OC)oc3C)cc12 | 5.1% | 25.1µM* | >57 | u | -14.9% | 1.8%
Cn1ncc(C#N)c1NC(=O)c1nn2cccnc2c1Cl | -0.6% | 3.7% | >57 | 0.2% | 13.8% | 0.2%
Cc1cc(O)c(C)c(O)c1C(=O)O | x | x | x | x | -0.7% | x
C(=N\n1cnnc1)/c1cccc(Oc2ccccc2)c1 | x | x | >25.6 | x | x | -1.8%[25.5 µM]
Cc1ccc(C)c(Cn2cnc3c(nnn3-c3ccc(F)cc3)c2=O)c1 | 54.8% | 1µM* | >57 | u | 3.3% | 0.3%
CCCCOc1ccc(-c2ncc(Cl)cn2)cc1 | 14.8%[11.4 µM] | -3.2%[11.4 µM] | x | -5.4%[11.4 µM] | 1.0%[11.4 µM] | -11.0%
O=C(Nc1nsc(-c2ccccc2)n1)c1cccs1 | -9.4% | 18.1% | 7.81* | 0.8%[11.4 µM] | 1.4% | 5.01µM*
N#Cc1c(N)oc(-c2ccc3c(c2)OCO3)c1-c1ccc2c(c1)OCO2 | -11.7% | -6.2% | >57 | -8.2% | 25.1µM* | 0.7%
Nc1nc(-c2ccc(Cl)c(Cl)c2)c(-c2ccncc2)s1 | x | 5.9% | x | 16.8% | u | x
Cc1ccccc1-n1nnnc1SCC(N)=O | -9.6% | 5.2% | x | -1.5% | 1.0% | -34.2%
CCCCCCc1ccc(-c2ncc(N)cn2)cc1 | 25.1µM* | -2.2% | x | -8.3% | -23.4% | -15.9%
CCCn1c(=O)c(C(=O)NCc2ccncc2)c(O)c2ccccc21 | 5.3% | u | >57 | u | 14.4% | -15.1%
O=c1c2ccccc2sn1-c1ccc(S(=O)(=O)N2CCCCC2)cc1 | 6.4% | -2.2% | >57 | -5.3% | u | -6.8%
CC1(C)C(=O)C=C[C@]2(C)C1CC(=O)[C@]1(C)C2CC[C@@]2(C)C(c3ccoc3)OC(=O)C3O[C@@]321 (stereo partly drawn) | x | x | x | x | 0.8% | x
COCCOC(=O)C1=C(C)NC(=O)NC1c1cn(-c2ccccc2)nc1-c1cccs1 (stereo not drawn) | 1.3% | 1.1% | >57 | 16.9% | 5.9% | -1.3%
CN(C)C(=O)COc1ccc2ccc(=O)oc2c1 | 0.5% | 2.2% | x | -2.5% | 10.2% | -1.3%
Brc1ccc(-c2nc(-c3cccnc3)no2)o1 | -9.4% | -0.6% | x | 1.8% | 0.3% | -20.1%
COCCN1CCn2c(nc3cc(NC(=O)NC4CCCCC4)ccc32)C1 | 25.1µM* | u | >57 | u | -22.6% | -17.5%
O=C(Nc1cccc2ccccc12)c1ccc(Br)o1 | -2.5% | u | x | u | -11.7% | -0.8%
Cc1nn(Cc2ccccc2)c(C)c1C(=O)Nc1ccc(N2CCOCC2)cc1 | 0.6% | 0.7% | >57 | x | 7.1% | -2.3%
Nc1ccc(C2CCCc3nonc32)c2nonc12 (stereo not drawn) | 25.1µM* | -18.4% | x | -1.8% | 7.94µM* | 0.2%
Oc1ccc(Br)cc1-c1cc(-c2ccccc2F)[nH]n1 | x | x | >25.6 | x | x | -6.7%[25.5 µM]
SMILES | Tau filament bind | HEK293 cAMP ctrl | PK Bst | TSHR agonist | 15-hLO inh | FLuc inh
c1ccc(-c2noc(-c3ccc4ccccc4c3)n2)cc1 | 5.3% | 18.3% | 3.66* | -1.3% | -1.7% | 1.26µM*
Cc1cc(NC(=O)CSc2nnnn2C2CCCC2)no1 | 3.3% | 2.5% | >57 | -5.2% | 8.9% | -0.7%
O=C1CCCC=C1[C@H](CCc1ccccc1)OC(=O)c1ccc(Br)cc1 | x | 13.8%[11.4 µM] | x | 11.1%[11.4 µM] | 3.1%[11.4 µM] | -2.7%[11.4 µM]
Cc1cc(C(=O)CSc2nnc(-c3cccnc3)n2-c2ccccc2F)c(C)n1C | 88.3% | 7.1% | >11.4 | 0.7% | 15.8µM* | -2.2%
CCCOC(=O)Nc1ccc(N2CCCCC2)cc1 | -10.3% | -4.1% | i | -1.5% | -6.5% | 12.6µM*
COC(=O)c1ccc2c(c1)SC1=C(CCCC1=O)N2 | 15.8µM* | -5.6% | >57 | -7.3% | 15.8µM* | -17.4%
N#CCCn1c(=O)cnc2cnc(N3CCNCC3)nc21 | -6.6% | 11.2% | x | 4.6% | 12.9% | -0.4%[11.4 µM]
Cc1cc(=O)n2[nH]c(-c3ccc(F)cc3)nc2n1 | -0.3% | 5.3% | i | 12.4% | 6.6% | 12.6µM*
Cc1cc2ncc(-c3ccc(Cl)cc3)c(N)n2n1 | -7.4% | 9.4% | x | 8.2% | 0.5% | 12.6µM*
Oc1ccc(-c2csc(NCc3ccco3)n2)cc1 | -10.6% | 2.8% | i | -20.6% | -20.6% | 25.1µM*
COc1cccc(Cn2c(=O)c(-c3cccs3)nc3cnc(N4CCNCC4)nc32)c1 | i | -7.7% | x | -14.4% | -0.2% | -2.7%[11.4 µM]
COc1ccccc1-c1ccc2ncnc(NC3CCNCC3)c2c1 | -21.1% | -1.0% | x | 12.0% | 18.1% | 1.6%[2.29 µM]
COc1ccccc1CNc1nc(-c2cccc(C#N)c2)nc2ccccc12 | 28.9% | u | x | u | -10.7% | -0.3%[2.29 µM]
O=C(Nc1c(F)cc(F)cc1Br)c1ccco1 | 15.8µM* | 0.9% | >57 | 8.1% | -1.1% | 3.3%
Cc1cccc(C#Cc2ccccc2)n1 | u | 11.8% | x | 25.0% | u | 12.6µM*
Cc1ccc(-c2noc(CSc3nnnn3C3CCCCC3)n2)cc1 | 15.2% | 46.7% | x | 25.1µM* | -3.0% | 2.8%
COc1ccc(-n2nnc3c(=O)n(Cc4cccc(C)c4)cnc32)cc1 | 57.8% | 25.1µM* | >57 | u | -12.5% | 0.2%
COc1ccccc1OC[C@H](O)COC(N)=O | 9.2%[25.6 µM] | 3.8%[25.6 µM] | x | -20.8%[25.6 µM] | 13.6%[25.6 µM] | 10.2%[25.5 µM]
CC(C)(C)n1ncc2c(=O)n(CC(=O)c3ccc(Cl)cc3)cnc21 | -1.5% | u | x | u | -8.0% | 20µM*
CN(C)c1ncc2nc(CCc3ccccc3)c(=O)n(C[C@H]3CCCO3)c2n1 | 21.2% | u | x | u | -7.0% | 1.3%[11.4 µM]
CCOc1ccc(-c2nnc3sc(COc4ccc(C)cc4)nn23)cc1 | 53.1% | 20µM* | >57 | u | 5.1% | 2.3%
C/C(=N/NC1=NCCN1)c1cn(C2=NCCN2)nc1C | 5.2%[11.4 µM] | 0.2%[11.4 µM] | x | -3.0%[11.4 µM] | 23.4%[11.4 µM] | 3.9%[11.4 µM]
